Each structure is given as a SMILES string. Several values for one entry are separate records, joined by “and”; a condition that tells them apart may be missing. Equal entries are not always repeated. Inconclusive results are not listed. A call without a number means that no potency is given here. Activity calls are given as the source filed them. Calls come from the whole dose curve.
Potency is the fitted concentration of half-maximal effect.

This experiment can be described thus: p53 small molecule agonists, cell-based qHTS assay: qHTS cell viability counter screen (AID 1963581). Note: nearly all actives have a fitted effect of over 45% in size. As to conditions: p53RE-bla HCT-116 viability, ATP luminescence, 16 h; series mostly up to 66 µM. An excerpt: National Center for Advancing Translational Sciences [NCATS]
Division of Preclinical Innovation [DPI]
U.S. Environmental Protection Agency [EPA]
National Institutes of Environmental Health Sciences [NIEHS]
National Toxicology Program [NTP]
U.S. Food and Drug Administration [FDA]
p53, a tumor suppressor protein, is activated following cellular insult, including DNA damage and other cellular stresses. The activation of p53 regulates cell fate by inducing DNA repair, cell cycle arrest, apoptosis, or cellular senescence. The activation of p53, therefore, is a good indicator of DNA damage and other cellular stresses. The CellSensor p53RE-bla HCT-116 cell line (Invitrogen) contains a stably integrated beta-lactamase reporter gene under control of the p53 response elements. The activation of the reporter gene under culture conditions can be detected by fluorescence intensity. This cell line was used to screen the Tox21 compound library in a 1536-well plate format and to identify agonists that activate the p53 signaling pathway. The cytotoxicity of the Tox21 compound library against the p53 RE-bla HCT-116 cell line was tested in parallel by measuring the intra cellular ATP content in the same wells.
Tox21 Assay Protocol Summary:
The p53RE-bla cells were dispensed at 4,000 cells/5 ul/well in 1536-well black wall/clear bottom plates using a Multidrop dispenser. After the assay plates were incubated at a 37 C/5% CO2 incubator for 5 hours, 23 nL of compounds dissolved in DMSO, positive controls or DMSO only was transferred to the assay plate by a pin tool. The plates were incubated at 37 C for 16 hours. After 1 uL of LiveBLAzerTM B/G FRET substrate was added using a Flying Reagent Dispenser, the plates were incubated at room temperature for 2 hours, and fluorescence intensity was measured by an Envision plate reader. For cell viability readout that measures cytotoxicity, 4 ul/well of CellTiter-Glo reagent was added into the assay plates using a Flying Reagent Dispenser. After 30 min incubation at room temperature, the luminescence intensity in the plates was measured using a ViewLux plate reader.
On to `CCCCCCCCCCCCCCCCC`, for which the Potency entry is “inactive”.
The same measure, in the same setting: the result for `O=C1C(c2[nH]c3ccc(S(=O)(=O)O)cc3c2O)=Nc2ccc(S(=O)(=O)O)cc21` reads “inactive”.
For the compound `OCCOc1ccc(OCCO)cc1`, the Potency entry was “inactive”.
Same read-out and setting: the result for `COC(=O)N[C@H](C(=O)N[C@@H](Cc1ccccc1)[C@@H](O)CN(Cc1ccc(-c2ccccn2)cc1)NC(=O)[C@@H](NC(=O)OC)C(C)(C)C)C(C)(C)C` reads “inactive”.
In the case of `NCCc1ccc(O)c(O)c1`, the Potency entry is “inactive”.
`Oc1ccc(C(c2ccc(O)cc2)C(Cl)(Cl)Cl)cc1`: the Potency result was “inactive”.
Turning to `CCN[C@H]1CN(CCCOC)S(=O)(=O)c2sc(S(N)(=O)=O)cc21`, the Potency entry was “inactive”.
Still for that read-out and setting: the result for `COc1ccccc1C=O` reads “inactive”.
Still for that read-out and setting: for `NS(=O)(=O)c1ccccc1OC(F)(F)F` the value was “inactive”.
With `Cc1ccc(S(=O)(=O)O)c(C)c1`, the Potency result is “inactive”.
For the compound `O=C(O)C(=O)Nc1cccc(-c2nn[nH]n2)c1`, the Potency entry was “inactive”.
On to `Nc1cc([N+](=O)[O-])ccc1Cl`, for which the Potency entry is “inactive”.
`CC(C)(Oc1ccc(CCNC(=O)c2ccc(Cl)cc2)cc1)C(=O)O`: the Potency entry was “inactive”.
The same measure, in the same setting: for `COc1ccc2c(c1)CCCC2=O` the value was “inactive”; for `OC1CCCC1`, “inactive”; for `CO[Si](CCCNCCNCCN)(OC)OC`, “inactive”.
On the same count and under the same terms, for `C=CC(=O)OCCOC(=O)C=C` the value was “inactive”.
On to `CC(C)(CCl)c1ccccc1`, for which the Potency entry was “inactive”.
For `Cc1[nH]cnc1-c1ccc(Cl)cc1`, the Potency entry was “inactive”.
Still for that read-out and setting: the result for `O=C1CCCCCCCCCCCCCCCO1` reads “inactive”.
`C1COCCO1`: the Potency entry is “inactive”.
Still for that read-out and setting: for `CCN(CC)c1ccc(C(=O)c2ccccc2C(=O)O)c(O)c1` the value was “inactive”.
For the compound `COC(=O)OC`, the Potency entry was “inactive”.
Take `C1C[C@@H]2[C@H]3CC[C@H](C3)[C@@H]2C1`: the Potency result was “inactive”.
Still for that read-out and setting: for `COCC(C)OC(C)=O` (stereo not given) the value was “inactive”.
`CCCc1c2oc(C(=O)O)cc(=O)c2cc2c(=O)cc(C(=O)O)n(CC)c12`: the Potency result was “inactive”.
For the compound `C/C(=C(\CCO)SS/C(CCO)=C(\C)N(C=O)Cc1cnc(C)nc1N)N(C=O)Cc1cnc(C)nc1N`, the Potency result is “inactive”.
As for `CC(C)(c1cc(Br)c(O)c(Br)c1)c1cc(Br)c(O)c(Br)c1`, the Potency is 36.2 µM (active) and 40.7 µM (active).
With `c1ccc2c(c1)-c1cccc3c1c-2cc1ccccc13`, the Potency entry is “inactive”.
Same read-out and setting: for `CC1COc2ccccc2N1` (stereo not given) the value was “inactive”; for `c1ccc2cnccc2c1`, “inactive”.
Take `CCCSSCCC`: the Potency result is “inactive”.
Same read-out and setting: the result for `O=C(Cn1ccnc1[N+](=O)[O-])NCc1ccccc1` reads “inactive”; that for `CCOc1c(N2CCOCC2)cnn(C)c1=O`, “inactive”.
Take `CCOC(=O)C(C)Oc1ccc(Oc2cnc3cc(Cl)ccc3n2)cc1` (stereo not given): the Potency result is “inactive”.
Regarding `O=C(O)CN(CCN(CC(=O)O)CC(=O)O)CCN(CC(=O)O)CC(=O)O`, the activity change, negative = cytotoxicity was -11.9% [at 13.5 µM] (inactive).
Regarding `COc1cccc2c1C(=O)c1c(O)c3c(c(O)c1C2=O)C[C@@](O)(C(=O)CO)C[C@@H]3O[C@H]1C[C@H](N)[C@H](O)[C@H](C)O1`, the Potency result was “inactive”.
Take `NS(=O)(=O)c1ccc(N2CCCCS2(=O)=O)cc1`: the Potency result is “inactive”.
For `CC(Cl)COP(=O)(OCC(C)Cl)OCC(C)Cl` (stereo not given), the Potency result was “inactive”.
For `CCC(O)CO` (stereo not given), the Potency entry was “inactive”.
